# Results taken from the supplement of paper PMC9262897, “Low-cost anti-mycobacterial drug discovery using engineered E. coli” (Nature Communications, 2022).
# Counter-ions that a name gives are not always drawn. ± gives the standard deviation of the averaged measurements.
# System: E. coli TESEC Mtb DapB
# Assay: growth (OD600 after 10 h); higher = more growth (less inhibition)
# Settings: arabinose induction (level): High; compound 0.1 mM; raw OD600 reference: median of DMSO wells […], cell-free background 0.041
# Experimental: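 TESEC E. coli strains in which the native enzyme is deleted and replaced by arabinose-inducible Mtb Asd, DapB, CysH or TrpD, each grown in its selective medium. Strains were screened against the Prestwick library at 0.1 mM and 1% DMSO in 384-well format at low and high arabinose induction. Growth is read as OD600 after 10 h in triplicate.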
row,SMILES,growth
1,Cc1cc(-c2ccccc2)nnc1NCCN1CCOCC1 [Minaprine dihydrochloride],0.185 ± 0.0026
2,N/C(=N\C(=O)c1nc(Cl)c(N)nc1N)NCc1ccccc1 [Benzamil hydrochloride],0.213 ± 0.023
3,O=C(CCCN1CCC(O)(c2ccc(Cl)cc2)CC1)c1ccc(F)cc1 [Haloperidol],0.187 ± 0.0073
4,CCCCc1ccc2[nH]c(NC(=O)OC)nc2c1 [Parbendazole],0.208 ± 0.0058
5,CC(=O)OCC(=O)[C@@]12N=C(C)O[C@@H]1C[C@H]1[C@@H]3CCC4=CC(=O)C=C[C@]4(C)[C@H]3[C@@H](O)C[C@@]12C [Deflazacort],0.186 ± 0.0061
6,CS(=O)(=O)c1ccc([C@@H](O)[C@@H](CO)NC(=O)C(Cl)Cl)cc1 [Thiamphenicol],0.0792 ± 0.0018
7,Nc1c2ccccc2nc2ccccc12 [Aminacrine],0.0484 ± 0.00044
8,COc1ccccc1OCC(O)CO (stereo not given) [Guaifenesin],0.192 ± 0.013
9,Cc1ncc([N+](=O)[O-])n1CC(O)CCl (stereo not given) [Ornidazole],0.191 ± 0.0088
10,CCCCC(CC)CN1CN(CC(CC)CCCC)CC(C)(N)C1 (stereo not given) [Hexetidine],0.218 ± 0.018
11,Cc1cccc(C)c1OCC(C)N (stereo not given) [Mexiletine hydrochloride],0.2 ± 0.013
12,CO[C@@H]1[C@@H](O[C@@H]2O[C@H](C)[C@@H](O[C@H]3C[C@@](C)(O)[C@@H](OC(=O)CC(C)C)[C@H](C)O3)[C@H](N(C)C)[C@H]2O)[C@@H](CC=O)C[C@@H](C)[C@@H](O)/C=C/C=C/C[C@@H](C)OC(=O)C[C@H]1OC(C)=O [Josamycin],0.0494 ± 0.00059
13,C=C1C(=O)O[C@H]2[C@H]1CC/C(C)=C/CC[C@@]1(C)O[C@@H]21 [Parthenolide],0.2 ± 0.0037
14,O=C(O)CCCC[C@@H]1SC[C@@H]2NC(=O)N[C@@H]21 [Biotin],0.18 ± 0.0081
15,CNCCC=C1c2ccccc2C=Cc2ccccc21 [Norcyclobenzaprine],0.186 ± 0.009
16,CCCCC1=NC2(CCCC2)C(=O)N1Cc1ccc(-c2ccccc2-c2nnn[nH]2)cc1 [Irbesartan],0.204 ± 0.014
17,CC(=O)N[C@@H](CC(=O)N[C@@H](CCC(=O)O)C(=O)O)C(=O)O [Spaglumic acid],0.211 ± 0.021
18,CCCCOc1cc(C(=O)OCCN(CC)CC)ccc1N [Benoxinate hydrochloride],0.183 ± 0.016
19,Clc1cnccn1 [2-Chloropyrazine],0.231 ± 0.013
20,CC1=C(C(=O)O)N2C(=O)[C@@H](NC(=O)[C@H](N)c3ccc(O)cc3)[C@H]2SC1 [Cefadroxil],0.192 ± 0.0046

# Same assay, conditions: arabinose induction (level): Low; compound 0.1 mM; raw OD600 reference: median of DMSO wells 0.227, cell-free background 0.041
row,SMILES,growth
1,Cc1cc(-c2ccccc2)nnc1NCCN1CCOCC1 [Minaprine dihydrochloride],0.225 ± 0.045
2,N/C(=N\C(=O)c1nc(Cl)c(N)nc1N)NCc1ccccc1 [Benzamil hydrochloride],0.232 ± 0.013
3,O=C(CCCN1CCC(O)(c2ccc(Cl)cc2)CC1)c1ccc(F)cc1 [Haloperidol],0.248 ± 0.034
4,CCCCc1ccc2[nH]c(NC(=O)OC)nc2c1 [Parbendazole],0.279 ± 0.031
5,CC(=O)OCC(=O)[C@@]12N=C(C)O[C@@H]1C[C@H]1[C@@H]3CCC4=CC(=O)C=C[C@]4(C)[C@H]3[C@@H](O)C[C@@]12C [Deflazacort],0.23 ± 0.013
6,CS(=O)(=O)c1ccc([C@@H](O)[C@@H](CO)NC(=O)C(Cl)Cl)cc1 [Thiamphenicol],0.0622 ± 0.0072
7,Nc1c2ccccc2nc2ccccc12 [Aminacrine],0.0506 ± 0.005
8,COc1ccccc1OCC(O)CO (stereo not given) [Guaifenesin],0.228 ± 0.023
9,Cc1ncc([N+](=O)[O-])n1CC(O)CCl (stereo not given) [Ornidazole],0.218 ± 0.031
10,CCCCC(CC)CN1CN(CC(CC)CCCC)CC(C)(N)C1 (stereo not given) [Hexetidine],0.225 ± 0.033
11,Cc1cccc(C)c1OCC(C)N (stereo not given) [Mexiletine hydrochloride],0.288 ± 0.071
12,CO[C@@H]1[C@@H](O[C@@H]2O[C@H](C)[C@@H](O[C@H]3C[C@@](C)(O)[C@@H](OC(=O)CC(C)C)[C@H](C)O3)[C@H](N(C)C)[C@H]2O)[C@@H](CC=O)C[C@@H](C)[C@@H](O)/C=C/C=C/C[C@@H](C)OC(=O)C[C@H]1OC(C)=O [Josamycin],0.0568 ± 0.0075
13,C=C1C(=O)O[C@H]2[C@H]1CC/C(C)=C/CC[C@@]1(C)O[C@@H]21 [Parthenolide],0.224 ± 0.022
14,O=C(O)CCCC[C@@H]1SC[C@@H]2NC(=O)N[C@@H]21 [Biotin],0.208 ± 0.022
15,CNCCC=C1c2ccccc2C=Cc2ccccc21 [Norcyclobenzaprine],0.21 ± 0.0089
16,CCCCC1=NC2(CCCC2)C(=O)N1Cc1ccc(-c2ccccc2-c2nnn[nH]2)cc1 [Irbesartan],0.263 ± 0.048
17,CC(=O)N[C@@H](CC(=O)N[C@@H](CCC(=O)O)C(=O)O)C(=O)O [Spaglumic acid],0.216 ± 0.027
18,CCCCOc1cc(C(=O)OCCN(CC)CC)ccc1N [Benoxinate hydrochloride],0.21 ± 0.036
19,Clc1cnccn1 [2-Chloropyrazine],0.254 ± 0.025
20,CC1=C(C(=O)O)N2C(=O)[C@@H](NC(=O)[C@H](N)c3ccc(O)cc3)[C@H]2SC1 [Cefadroxil],0.222 ± 0.011
